The panel holds about 83,000 compounds, 20% with a hit somewhere; the sample as a whole holds those more often.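 Plates (96-well) were seeded with cells, treated with compound at one concentration, and incubated for 48 hours before percent growth was determined.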 Activity calls are given as the source filed them.
System: NCI-H460 lung
Experiment: NCI-60 one-dose screen, 48 h (100 = growth as untreated, 0 = no growth, -100 = all killed)
Conditions: 10 µM unless noted
Procedure: Growth inhibition of the NCI-H460 human Non-Small Cell Lung tumor cell line is measured as a screen for anti-cancer activity. Cells are grown in 96 well plates and exposed to the test compound for 48 hours. Compounds are tested at a single concentration, which is 10^-5 M for most compounds. The reported endpoint is percent growth (GI% or GIPRCNT), where numbers from 0 - 100% represent growth inhibition, and numbers from -100% - 0 represent cell death. For example, a value of 40 represents 60% growth inhibition. A value of 0 means no net growth occurred over the course of the experiment. A value of -40 indicates 40% of cells at the beginning of the experiment died by the end of the experiment. A value of -100 means all cells are dead at the end of the experiment.
NCI-60 Human Tumor Cell Lines Screen was performed using the standard one-dose NCI protocol, which is described in more detail at https://dtp.cancer.gov/discovery_development/nci-60/default.htm.
Compounds with GIPRCNT values below 10 were considered active. Activity score was based on GIPRCNT using the following formula: […]
Score is 0 for GIPRCNT values of 100 or above, 50 for GIPRCNT values of 0, and 100 for GIPRCNT values of -100.

Row | SMILES | growth
1 | CN(C)C1CCN(Cc2ccc(NC(=O)c3cncc(C#Cc4cnc(N)c5ncccc45)c3)cc2C(F)(F)F)CC1 | 0.477% (active)
2 | CC(=O)c1cc(O)c2ccccc2c1O | 103% (inactive)
3 | O=C(N/N=C/c1ccc(F)cc1)c1ccc(C(F)(F)F)nc1Nc1cccc(C(F)(F)F)c1 | -17.7% (active)
4 | Cc1ccc(-c2nc(/C=C3/C(=O)Nc4ccccc43)c3ccccn23)cc1 | 40.7% (inactive)
5 | Oc1c(Cl)cc(Cl)cc1/C=N/Nc1nnc(N/N=C/c2cc(Cl)cc(Cl)c2O)c2ccccc12 | 0.0293% (active)
6 | CCN1C(=O)N(CC)C2C1NN=c1s/c(=C\c3cccc([N+](=O)[O-])c3)c(=O)n12 (stereo not given) | 5.14% (active)
7 | CC1=C(CCC(C)N(C)Cc2ccc(OCCCN3CCCC3)cc2)C(C)(C)CCC1 (stereo not given) | 5.81% (active)
8 | Cn1cc(-c2csc(-c3ccc(Cl)cc3)n2)c2cccnc21 | -16.4% [100 µM] (active)
9 | CC1(C)CC[C@]2(c3nnc(-c4ccncc4)o3)CC[C@H]3C(=CC[C@H]4[C@@]3(C)CC[C@H]3C(C)(C)C(=O)CC[C@]43C)[C@@H]2C1 | 40.4% (inactive)
10 | Cc1ccc(-c2nc(N3CCNCC3)c3oc(-c4ccccc4)nc3n2)cc1 | -72.5% (active)
11 | CCCCCC(=O)OCC(=O)O[C@@H]1C[C@]2(C(C)C)O[C@@]1(C)[C@@H]1CC[C@@H](C)[C@H]1[C@@H]2OC(=O)/C=C/c1ccccc1 | 93.3% (inactive)
12 | COc1ccc(OC)c(-c2c(C#N)c(-c3cccs3)nc3c2c(-c2ccccc2)nn3-c2ccccc2)c1 | 101% (inactive)
13 | CCn1cc(C(=O)N/N=C/c2cccs2)c(=O)c2cc(F)c(N3CCNC(C)C3)c(F)c21 (stereo not given) | 23.6% (inactive)
14 | CO[C@H]1/C=C(/C)CCC[C@H](C)[C@H](O)[C@@H](C)C(=O)C(C)(C)[C@@H](O)CC(=O)O[C@@H]1/C(C)=C/c1csc(C)n1 | 6.16% (active)
15 | O=C(CCCCCCN1CC(=O)N2[C@H](c3cc(Br)cs3)c3[nH]c4ccccc4c3C[C@H]2C1=O)NO | 35.1% (inactive)
16 | Fc1cc2c(cc1Cl)N(c1ncnc3ccc(-c4cnc5[nH]ncc5c4)cc13)CC2 | 54.7% (inactive)
17 | O=C(Cc1ccccc1)Nc1nc(O)c(/C=C2\C(=O)C=Cc3ccccc32)s1 | 99.4% (inactive)
18 | c1ccc(C2=NN[C@H](c3cn(-c4ccccc4)nc3-c3ccccc3)C2)cc1 | 29% (inactive)
19 | CCN1C(=O)N(CC)C2C1NN=c1s/c(=C\c3ccc(Cl)cc3Cl)c(=O)n12 (stereo not given) | 5.72% (active)
20 | C#CCOc1cccc(Nc2ncnc3c(NC(=O)C=C)cccc23)c1 | 12.8% (inactive)

Row | SMILES | growth
21 | Nc1nc2c([nH]1)c1[nH]c3ccccc3c1c1[nH]c3ccccc3c21 | 8.05% (active)
22 | COc1cc(C(=O)n2nc(N3CCN(C)CC3)c3cc(N)ccc32)cc(OC)c1OC | 38.8% (inactive)
23 | CCCCOC(=O)OCc1cc(=O)c(O)co1 | 101% (inactive)
24 | Brc1c2c(c(Br)c3ccccc13)CCCC2 | 111% (inactive)
25 | CCCCCCCCn1ccc2cc(NC(=O)CN3CCN(c4nc(C)cc(Cl)n4)CC3)ccc21 | 100% (inactive)
26 | COc1ccc2[nH]cc(-c3nc(-c4cn(C)c5c(Cl)nccc45)cs3)c2c1 | 6.1% (active)
27 | N=C(N)c1ccc(-c2ccc(-c3cc(Cl)cc(Cl)c3)o2)o1 | -78.3% (active)
28 | N#C/C(=C\c1ccc(Br)cc1)n1nnc2ccc(F)cc21 | -35.9% (active)
29 | COc1cc(N2C(=O)[C@H](O)C2c2ccc(SC)cc2)cc(OC)c1OC (stereo not given in full) | 5.6% (active)
30 | CN1C(=O)/C(=C/c2ccc(C(=O)Nc3ncc(Cc4ccc(Cl)cc4)s3)cc2)SC1=S | 21.1% (inactive)
31 | O=[N+]([O-])c1ccc(-c2nc(N3CCOCC3)c3c4c(sc3n2)CCCC4)cc1 | 107% (inactive)
32 | COc1ccc(-c2nnc3n(C)c(=O)c4ccccc4n23)cc1N | 13.6% (inactive)
33 | CC(C)=NNc1ccccn1 | 30% (inactive)
34 | CCOC(=O)c1c(NC(=O)c2ccc(C(C)C)cc2)sc2c(CN(C)C)c(O)ccc12 | 6.2% (active)
35 | COC(=O)c1c2c(c(C)[n+]([O-])c1C)C(=O)C=C(NCc1ccc(Br)cc1)C2=O | -53.8% (active)
36 | Cn1ccnc1C(=O)C(=O)Nc1ccc(CC(=O)Nc2ccccc2)cc1 | 102% (inactive)
37 | CCN(CC)CCOc1ccc(C(=C(C)c2ccc(Cl)cc2)c2ccc(OCCN(CC)CC)cc2)cc1 | -76.6% (active)
38 | N#C/C(=C/c1ccc([N+](=O)[O-])cc1)n1nnc2cc(F)c(F)cc21 | 33.1% (inactive)
39 | O=C(CN1C(=O)CCC1=O)Nc1ncc(Cc2ccc(F)cc2)s1 | 106% (inactive)
40 | CCCCC(=O)c1ccco1 | 106% (inactive)

Source: PubChem BioAssay (NCI)
